Source: PubChem BioAssay
Active and inactive are the calls of the source. Unless noted, no rule for the calls is given here.

How the values were obtained:
[1] = A549 cell viability effects, profiling panel, calcein-AM fluorescence, 48 h, basal (AID 1162); details: higher = more signal; also: test concentration not given here
[2] = adipocyte viability effects, profiling panel, cell-based, 3T3-L1 adipocytes, calcein-AM fluorescence, 48 h, basal (AID 1163); details: 3T3-L1 adipocytes viability, higher = more signal; also: test concentration not given here
[3] = HepG2 cell viability effects, profiling panel, calcein-AM fluorescence, 48 h, basal (AID 1164); details: higher = more signal; also: test concentration not given here
[4] = MM1S cell viability effects, profiling panel, calcein-AM fluorescence, 48 h, basal (AID 1165); details: higher = more signal;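 also: viability of MM1S multiple myeloma cells under basal unstimulated conditions; test concentration not given here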
[5] = basal RPMI8226 viability, no added stimulus, profiling panel, cell-based, calcein-AM fluorescence, 48 h, PK04 Diversity Set (AID 1166); details: RPMI8226 myeloma viability, higher = more signal;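 also: cells grown under basal conditions without added stimulus; test concentration not given here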
[6] = basal HepG2 mitochondrial membrane potential changes, profiling panel, cell-based, JC-1 fluorescence, 24 h, 100 nL compound (AID 1167); details: higher = more signal; also: test concentration not given here
[7] = basal 3T3-L1 adipocyte mitochondrial potential changes, profiling panel, cell-based, JC-1 fluorescence, 3T3-L1 adipocytes, 24 h, 100 nL compound (AID 1168); details: JC-1 mitochondrial fluorescence, higher = more signal, called active from +8 up or from −8 down; also: test concentration not given here
[8] = basal RPMI8226 mitochondrial membrane potential changes, profiling panel, cell-based, JC-1 fluorescence, 24 h, 100 nL compound (AID 1169); details: RPMI8226 myeloma, JC-1 mitochondrial potential fluorescence, higher = more signal; also: test concentration not given here
[9] = basal MM1S mitochondrial membrane potential changes, profiling panel, cell-based, JC-1 fluorescence, 24 h, 100 nL compound (AID 1170); details: higher = more signal; also: test concentration not given here
[10] = A549 lung cancer cell viability effects, profiling panel, resazurin fluorescence, 24 h, PK04 Diversity Set (AID 1171); details: higher = more signal, called active from +8 up or from −8 down; also: test concentration not given here
[11] = HepG2 liver cancer cell viability effects, profiling panel, resazurin fluorescence, 24 h, PK04 Diversity Set (AID 1172); details: higher = more signal; also: test concentration not given here
[12] = basal S. cerevisiae growth modulation, no modifier, primary screen, OD600, strain BY4716, 24 h, basal condition (AID 1173); details: OD600, 24 h, higher = more signal, called active from +8 up or from −8 down
[13] = MM1S myeloma cell viability, profiling panel, resazurin fluorescence, basal, 24 h, PK04 Diversity Set (AID 1174); details: higher = more signal, called active from +8 up or from −8 down;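 also: MM1S multiple myeloma cell line; test concentration not given here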
[14] = molecular target: Dihydroorotate dehydrogenase (quinone), mitochondrial (Plasmodium falciparum (isolate 3D7)) (UniProt Q08210); assay: PfDHODH enzyme inhibitors, primary screen, biochemical, C-terminal His tag, absorbance 600 nm (AID 1175); details: DCIP absorbance 600 nm, higher = more signal, called active from +8 up or from −8 down;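 also: recombinant parasite enzyme with a five histidine tag at its C terminus; test concentration not given here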
[15] = P. aeruginosa biofilm formation inhibitors, primary screen, strain PAO1, LB-PBS medium, absorbance 600 nm (AID 1176); also: test concentration not given here; details: P. aeruginosa PAO1 growth/biofilm, A600, 12 h; higher = more signal
[16] = S. cerevisiae RM11-1a growth modifiers, primary screen, strain RM11-1a, OD600, basal, 24 h (AID 1177); details: OD600, 24 h, higher = more signal, called active from +8 up or from −8 down;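 also: cultures grown under basal conditions with no added stressor; test concentration not given here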
[17] = E. coli acrAB mutant growth effects, primary screen, E. coli filamentation inducers, strain DRC39, OD650, 24 h (AID 1178); details: higher = more signal, called active from +8 up or from −8 down;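 also: growth measured as culture turbidity by optical density at 650 nm; test concentration not given here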
[18] = E. coli acrAB mutant growth effects, primary screen, E. coli filamentation inducers, strain DRC39, OD650, 48 h (AID 1179);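 also: screen aims at cell division blockers that make cells filament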; details: E. coli DRC39 delta-acrAB growth, higher = more signal, called active from +8 up or from −8 down
[19] = RPMI8226 myeloma cell viability, profiling panel, resazurin fluorescence, basal, 24 h, PK04 Diversity Set (AID 1180); details: higher = more signal;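 also: RPMI8826 multiple myeloma cell line at 5000 cells per well; test concentration not given here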
[20] = molecular target: E3 ubiquitin-protein ligase XIAP (Homo sapiens) (UniProt P98170); assay: XIAP binders, primary screen, biophysical, small-molecule microarray, fluorescence 635 nm (AID 1181); details: small-molecule microarray binding, higher = more signal;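 also: score merges 667 nm emission and signal to noise over triplicate slides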
Chain of E3 ubiquitin-protein ligase XIAP (Homo sapiens) (P98170 whole entry, looked up): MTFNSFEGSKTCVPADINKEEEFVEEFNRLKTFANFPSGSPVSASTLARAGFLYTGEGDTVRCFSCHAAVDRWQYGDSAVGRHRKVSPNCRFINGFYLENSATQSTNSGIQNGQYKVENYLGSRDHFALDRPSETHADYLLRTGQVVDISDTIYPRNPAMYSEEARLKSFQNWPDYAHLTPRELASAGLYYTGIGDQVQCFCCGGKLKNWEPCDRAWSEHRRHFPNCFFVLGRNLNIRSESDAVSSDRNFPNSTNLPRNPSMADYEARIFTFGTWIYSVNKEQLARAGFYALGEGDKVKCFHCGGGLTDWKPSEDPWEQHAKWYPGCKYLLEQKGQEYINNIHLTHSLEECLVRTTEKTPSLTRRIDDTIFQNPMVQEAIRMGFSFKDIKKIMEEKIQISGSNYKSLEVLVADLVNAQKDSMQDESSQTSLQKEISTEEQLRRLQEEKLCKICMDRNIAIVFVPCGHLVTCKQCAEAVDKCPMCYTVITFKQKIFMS

Chain of Dihydroorotate dehydrogenase (quinone), mitochondrial (Plasmodium falciparum (isolate 3D7)) (Q08210 whole entry, looked up): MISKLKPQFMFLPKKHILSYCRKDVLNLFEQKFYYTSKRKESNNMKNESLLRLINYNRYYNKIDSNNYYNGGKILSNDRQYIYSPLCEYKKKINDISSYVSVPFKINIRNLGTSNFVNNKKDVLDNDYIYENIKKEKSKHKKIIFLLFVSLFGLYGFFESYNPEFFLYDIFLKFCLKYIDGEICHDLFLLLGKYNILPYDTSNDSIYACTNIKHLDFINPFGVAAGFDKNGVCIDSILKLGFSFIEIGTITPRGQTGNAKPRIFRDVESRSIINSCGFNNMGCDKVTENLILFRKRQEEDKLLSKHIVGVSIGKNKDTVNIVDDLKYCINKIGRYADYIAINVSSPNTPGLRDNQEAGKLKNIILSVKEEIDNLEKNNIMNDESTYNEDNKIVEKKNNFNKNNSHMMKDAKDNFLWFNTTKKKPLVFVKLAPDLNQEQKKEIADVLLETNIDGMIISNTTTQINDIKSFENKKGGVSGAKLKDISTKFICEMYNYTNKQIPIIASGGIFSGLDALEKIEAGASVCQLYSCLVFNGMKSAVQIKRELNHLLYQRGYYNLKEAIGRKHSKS

Cc1ccccc1C(O)C1C=CC2C(=O)N(c3ccccc3)C(=O)C2N1Nc1ccc(C(C)C)cc1 (stereo not given)
z-score [1]: -0.0475
z-score [2]: -0.127
z-score [3]: -0.169
z-score [4]: -0.136
z-score [5]: -0.727
z-score [6]: -2.15
z-score [7]: -1.8 (inactive)
z-score [8]: -0.754
z-score [9]: -0.0109
z-score [10]: -1.41 (inactive)
z-score [11]: -1.7
z-score [12]: -0.945 (inactive)
z-score [13]: -1.31 (inactive)
composite z-score [14]: 1.82 (inactive)
z-score [15]: 0.807 (inactive)
z-score [16]: 1.93 (inactive)
z-score [17]: -0.765 (inactive)
z-score [18]: -1.14 (inactive)
z-score [19]: -1.06
composite z-score [20]: 1.24

C[N+](C)(C)CCCCNC(=O)[C@H]1C[C@H]2C(=O)N3CCC[C@H]3C(=O)N2[C@H]1c1cccc(OCCO)c1
z-score [1]: -0.591
z-score [2]: -0.682
z-score [3]: -0.545
z-score [4]: 0.129
z-score [5]: 0.157
z-score [6]: -0.901
z-score [7]: -0.186 (inactive)
z-score [8]: -0.0988
z-score [9]: -0.193
z-score [10]: -0.699 (inactive)
z-score [11]: -2.49
z-score [12]: 1.43 (inactive)
z-score [13]: -1.12 (inactive)
composite z-score [14]: -30.8 (active)
z-score [15]: 0.628 (inactive)
z-score [16]: 0.647 (inactive)
z-score [17]: 0.66 (inactive)
z-score [18]: 0.629 (inactive)
z-score [19]: -0.951
composite z-score [20]: 0.261

CN1C(=O)C2C=CC(C(O)c3ccc([N+](=O)[O-])cc3)N(N3CCCCC3)C2C1=O (stereo not given)
z-score [1]: -0.234
z-score [2]: -0.69
z-score [3]: -0.384
z-score [4]: -0.324
z-score [5]: -0.721
z-score [6]: -1.24
z-score [7]: -0.927 (inactive)
z-score [8]: 0.0849
z-score [9]: 0.134
z-score [10]: -0.197 (inactive)
z-score [11]: -0.777
z-score [12]: 0.217 (inactive)
z-score [13]: -0.51 (inactive)
composite z-score [14]: 0.0871 (inactive)
z-score [15]: 0.711 (inactive)
z-score [16]: 0.189 (inactive)
z-score [17]: -0.884 (inactive)
z-score [18]: -1.24 (inactive)
z-score [19]: -0.85
composite z-score [20]: 0.384

C=CCOC(=O)[C@@H]1[C@H]2C(=O)O[C@H](c3ccccc3)[C@H](c3ccccc3)N2[C@H](c2ccc(OCCOC(=O)[C@@H]3C[C@@H]4C(=O)NCC(=O)N4[C@@H]3c3ccc(O)cc3)cc2)[C@@]12C(=O)Nc1ccc(I)cc12
z-score [1]: -0.814
z-score [2]: 0.198
z-score [3]: -0.207
z-score [4]: -0.647
z-score [5]: -0.319
z-score [6]: -2.11
z-score [7]: -0.444 (inactive)
z-score [8]: -0.972
z-score [9]: -0.919
z-score [10]: 0.994 (inactive)
z-score [11]: 0.978
z-score [12]: 0.286 (inactive)
z-score [13]: 1.11 (inactive)
composite z-score [14]: -0.365 (inactive)
z-score [15]: 0.118 (inactive)
z-score [16]: 1.38 (inactive)
z-score [17]: 0.202 (inactive)
z-score [18]: -0.515 (inactive)
z-score [19]: 1.3
composite z-score [20]: 0.164

COC(=O)[C@@]1(Cc2ccc(F)cc2)[C@H]2c3cc(C(=O)N4CCCC4)n(CCCNc4ncc(C(F)(F)F)cc4Cl)c3C[C@H]2CN1C(=O)c1ccccc1
z-score [1]: -0.386
z-score [2]: -0.68
z-score [3]: 0.0224
z-score [4]: -1.48
z-score [5]: -1.13
z-score [6]: 1.12
z-score [7]: -1.8 (inactive)
z-score [8]: -0.501
z-score [9]: -1.2
z-score [10]: -0.733 (inactive)
z-score [11]: -0.461
z-score [12]: 2.05 (inactive)
z-score [13]: -2.38 (inactive)
composite z-score [14]: 0.308 (inactive)
z-score [15]: 1.03 (inactive)
z-score [16]: 1.65 (inactive)
z-score [17]: -0.645 (inactive)
z-score [18]: -0.681 (inactive)
z-score [19]: -2.34
composite z-score [20]: 0.426
